Measured values as given in PubChem BioAssay (Tox21).
Where “and” joins values, the source holds several entries; their conditions need not be identical. Identical values can stand only once. Results filed as inconclusive are left out. A call without a number means that no potency is given here. Values without a mark were called inactive. Calls of active or inactive are those of the source. The call rests on the fitted dose curve.

These molecules were tested against Thyrotropin receptor (Homo sapiens) (UniProt P16473) (assay: qHTS assay to identify small molecule agonists of the thyroid stimulating hormone receptor (TSHR) signaling pathway (AID 1224843; further: nearly all actives have a fitted effect of over 45% in size)). Details: TSHR-HEK293 cells, cAMP HTRF, agonist mode, 30 min; series mostly up to 92.4 µM; activation: at the top concentration.
From the text: National Center for Advancing Translational Sciences [NCATS]
NIH Chemical Genomics Center [NCGC]
U.S. Environmental Protection Agency [EPA]
National Institutes of Environmental Health Sciences [NIEHS]
National Toxicology Program [NTP]
U.S. Food and Drug Administration [FDA]
TSHR is the receptor for thyrotropin (thyroid stimulating hormone or TSH), a member of the glycoprotein hormone family. TSH is released by the anterior pituitary gland and is the main regulator of thyroid gland growth and development. Upon binding circulating thyrotropin, a G-protein signal cascade activates adenylyl cyclase and […] cAMP concentration is increased. cAMP is a key second messenger involved extensively in cellular signal transduction pathways associated with the majority of G-protein coupled receptors (GPCRs). The activation of these GPCRs by neurotransmitters, lipids, nucleotides, peptides and hormones results in the activation or the inhibition of plasma membrane-bound adenylate cyclase through heterotrimeric G-proteins. A cell-based TSHR assay was used to screen the Tox21 10K library for compounds that can modulate TSHR in agonist mode.
Tox21 Assay Protocol Summary:
TSHR-Hek293 cells were dispensed at 800 cells/4uL/well in 1536-well white plates using a Multidrop dispenser. […] The plates were incubated at room temperature for 30 min. 2.5 ul/well of cAMP-d2 and 2.5ul/well of anti-cAMP-cryptate was added respectively into the assay plates using a Flying Reagent Dispenser. After 1 hr incubation at room temperature, the fluorescence intensity in the plates was measured using an Envision plate reader. Each test compound was measured at 15 concentrations and in triplicates.
Potency means the concentration at half of the fitted maximal effect.

Thyrotropin receptor (Homo sapiens), sequence (P16473 whole entry, looked up): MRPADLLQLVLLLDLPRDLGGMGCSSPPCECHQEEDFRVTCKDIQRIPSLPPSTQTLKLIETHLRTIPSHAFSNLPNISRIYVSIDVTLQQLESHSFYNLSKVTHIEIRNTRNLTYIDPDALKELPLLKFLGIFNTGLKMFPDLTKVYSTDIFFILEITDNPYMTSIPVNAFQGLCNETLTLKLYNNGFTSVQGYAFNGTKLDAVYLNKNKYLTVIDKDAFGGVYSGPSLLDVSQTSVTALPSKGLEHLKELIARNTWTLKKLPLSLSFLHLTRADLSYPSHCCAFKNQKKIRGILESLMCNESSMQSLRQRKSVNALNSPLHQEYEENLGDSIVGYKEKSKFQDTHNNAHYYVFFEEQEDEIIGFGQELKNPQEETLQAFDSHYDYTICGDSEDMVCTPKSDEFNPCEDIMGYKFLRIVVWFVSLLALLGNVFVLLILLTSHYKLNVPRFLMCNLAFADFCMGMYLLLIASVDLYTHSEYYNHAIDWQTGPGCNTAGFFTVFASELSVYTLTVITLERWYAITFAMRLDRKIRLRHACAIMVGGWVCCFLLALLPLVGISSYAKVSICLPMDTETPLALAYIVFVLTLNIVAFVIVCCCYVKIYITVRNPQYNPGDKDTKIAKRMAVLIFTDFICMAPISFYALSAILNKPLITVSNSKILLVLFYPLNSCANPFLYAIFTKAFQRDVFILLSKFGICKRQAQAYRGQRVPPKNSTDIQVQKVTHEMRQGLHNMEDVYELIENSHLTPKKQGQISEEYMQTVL

| Structure (SMILES) | Potency | activation |
| --- | --- | --- |
| COc1ccc(OC)c(C(O)CNC(=O)CN)c1 (stereo not given) | inactive |  |
| CC1=CC2C3CC(C=C3C)C2C1 (stereo not given) | inactive |  |
| O=C(c1ccccc1)c1ccc(O)cc1O | inactive |  |
| COc1cccc2c1C(=O)c1c(O)c3c(c(O)c1C2=O)C[C@@](O)(C(=O)CO)C[C@@H]3O[C@H]1C[C@H](N)[C@H](O)[C@H](C)O1 |  | -6.33% [at 42.5 µM] |
| CC(=O)Oc1ccccc1C(=O)Nc1ncc([N+](=O)[O-])s1 | inactive |  |
| COc1cc([C@@H]2c3cc4c(cc3[C@H](O)[C@H]3COC(=O)[C@H]23)OCO4)cc(OC)c1OC | inactive |  |
| C/C=C/C(=O)O | inactive |  |
| CCOCCOCCO | inactive |  |
| CCCCC(CC)COC(=O)c1ccc(N(C)C)cc1 (stereo not given) | inactive |  |
| COC(C)COC(C)COC(C)CO (stereo not given) | inactive |  |
| OCCO | inactive |  |
| CC(C)Oc1ccc2c(=O)c(-c3ccccc3)coc2c1 | inactive |  |
| O=C(c1ccccc1)c1ccccc1O | inactive |  |
| c1cc(-c2ccncc2)ccn1 | inactive |  |
| Clc1nc(Cl)c(Cl)c(Cl)c1Cl | inactive |  |
| O=C(COc1ccc(Cl)cc1)N1CCN(Cc2ccc3c(c2)OCO3)CC1 | inactive |  |
| O=C(OCc1ccccc1)c1ccccc1O |  | -14% |
| C=C(C)C(=O)OCCOC(=O)C(=C)C | inactive |  |
| CCCCNS(=O)(=O)c1ccccc1 | inactive |  |
| Cc1cc2nc3c(=O)[nH]c(=O)nc-3n(C[C@H](O)[C@H](O)[C@H](O)CO)c2cc1C | inactive |  |

| Structure (SMILES) | Potency | activation |
| --- | --- | --- |
| O=C=Nc1ccc(Cc2ccc(N=C=O)cc2)cc1 | inactive |  |
| CC(C)=CCCC(C)CCO (stereo not given) | inactive |  |
| O=S(=O)(O)c1ccc(O)cc1 | inactive |  |
| Nc1ccc(Cl)cc1Cl |  | -12.2% |
| CCOC(=O)C(C#N)=C(c1ccccc1)c1ccccc1 | inactive |  |
| OC[C@H]1O[C@@H]2O[C@H]3[C@H](O)[C@@H](O)[C@@H](O[C@H]4[C@H](O)[C@@H](O)[C@@H](O[C@H]5[C@H](O)[C@@H](O)[C@@H](O[C@H]6[C@H](O)[C@@H](O)[C@@H](O[C@H]7[C@H](O)[C@@H](O)[C@@H](O[C@H]8[C@H](O)[C@@H](O)[C@@H](O[C@H]1[C@H](O)[C@H]2O)O[C@@H]8CO)O[C@@H]7CO)O[C@@H]6CO)O[C@@H]5CO)O[C@@H]4CO)O[C@@H]3CO | inactive |  |
| S=C(NC1CCCCC1)NC1CCCCC1 |  | -5.71% |
| CCCCC/C=C/C=C/C=O | inactive |  |
| COc1ccccc1/C=C/C=O | 31.4 µM (active) and 54.5 µM (active) |  |
| O=P(O)(O)O | inactive |  |
| CC1=CCC(C(C)(C)O)CC1 (stereo not given) | inactive |  |
| C#C[C@]1(O)CC[C@H]2[C@@H]3CCc4cc(OC)ccc4[C@H]3CC[C@@]21C | 19.3 µM (active) |  |
| Nc1ncnc2nc[nH]c12 | inactive |  |
| CCC(C)CO (stereo not given) | inactive |  |
| Cc1cccc(C(=O)O)c1 | inactive |  |
| O=C1c2cccc(O)c2C(=O)c2c(O)cccc21 | inactive |  |
| CCCCc1oc2ccccc2c1C(=O)c1cc(I)c(OCCN(CC)CC)c(I)c1 |  | 15.6% [at 42.5 µM] |
| O=C(Nc1ccc(Cl)cc1)Nc1ccc(Cl)c(Cl)c1 |  | -1.71% [at 42.5 µM] |
| Brc1cc(Oc2cc(Br)c(Br)c(Br)c2Br)c(Br)c(Br)c1Br | inactive |  |
| CC(=O)CC/C=C(\C)CCC=C(C)C | inactive |  |
